Screening results from PubChem BioAssay.
AI-2 QS modul – Vibrio harveyi AI-2 quorum sensing modulators, primary screen, JMH597 strain, luminescence/OD600 ratio; Vibrio harveyi JMH597 AI-2 luminescence/OD600 ratio, 9 h; hits give low values; strain lacks LuxN and CqsS sensors; 0 = neutral-control median; activity change, % at 7.5 µM; hit rate 0.4% among 300,000; in the data active means activity change below about -75%, passing the limit was not always enough;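 further: luminescence divided by OD600 gain over 9 h not by final OD600 alone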
PHOSPHO1 block – PubChem AID 1565; Phosphoethanolamine/phosphocholine phosphatase (Homo sapiens), Q8TCT1; recombinant PHOSPHO1, absorbance phosphatase assay; inhibition, % at 13.3 µM; hit rate 1.1% among 290,000; in the data active means inhibition above about 60%
Target sequence (Q8TCT1 whole entry, looked up): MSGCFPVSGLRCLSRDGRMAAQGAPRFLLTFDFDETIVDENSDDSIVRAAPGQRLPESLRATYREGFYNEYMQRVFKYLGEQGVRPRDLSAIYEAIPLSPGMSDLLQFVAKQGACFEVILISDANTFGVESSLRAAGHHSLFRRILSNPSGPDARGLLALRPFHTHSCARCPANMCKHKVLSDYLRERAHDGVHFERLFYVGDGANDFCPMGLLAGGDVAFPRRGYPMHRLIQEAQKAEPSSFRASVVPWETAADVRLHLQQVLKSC
ABCB6 inh 2 – ABCB6 transporter inhibitors, primary screen, K562-ABCB6 cells, flow cytometry, MLPCN library | K562-ABCB6 porphyrin accumulation, 1 h; hits give low values | fluorescence ratio to DMSO, % at 10 µM | hit rate 0.19% among 360,000 | AID 602162, 2011;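 active means fluorescence ratio to DMSO below 75%, the collection mean minus 3 SD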;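 further: signal is porphyrin accumulated inside mitochondria; lower ratio means ABCB6 inhibition with less porphyrin fluorescence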
MLLE-PAM2 inh – inhibitors of PABP1 MLLE–PAM2 peptide binding, primary screen, biochemical, fluorescence polarization, FITC-PAM2, GST-MLLE; inhibition, % at 20 µM; AID 588489, 2011; Polyadenylate-binding protein 1 (Homo sapiens), P11940; hit rate 0.36% among 360,000; in the data active means inhibition above about 35%, passing the limit was not always enough
eIF4H FP inh – human eIF4H binding inhibitors, primary screen, translation initiation inhibitor project, biochemical, uHTS, fluorescence polarization. Eukaryotic translation initiation factor 4H (Homo sapiens), Q15056. eIF4H fluorescence polarization binding assay. inhibition, % at 35 µM. hit rate 0.94% among 290,000. AID 2012, 2009;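 further: calls also rest on retests at 20 µM and on dose response follow-up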
PABP FP inh – PABP poly(A) RNA binding inhibitors, primary screen, biochemical, fluorescence polarization, uHTS. calls only at 35 µM. hit rate 1% among 290,000;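 further: calls also rest on retests at 20 µM and on dose response follow-up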
ABCB6 inh CP1 – ABCB6 transporter inhibitors, confirmation, K562-ABCB6 cells, flow cytometry, cherry pick 1 | shares compounds with ABCB6 inh 2 | K562-ABCB6 porphyrin accumulation, 1 h; hits give low values | ratio response (% of DMSO), % at 10 µM | 700 tested, under 10 active | AID 602430, 2012;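 active means repeat-averaged ratio response below 75% of DMSO, the collection mean minus 3 SD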;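 further: median porphyrin fluorescence at 575 nm with 488 nm excitation from mitochondria; lower ratio means less porphyrin signal so ABCB6 inhibition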
Hits are given with their value; n = inactive; x = not tested or not shown. A selection: hits, their analogues and other compounds. The true share with any hit is near 2.6%. Unless noted, how the calls were made is not given here.

SMILES	AI-2 QS modul	PHOSPHO1 block	ABCB6 inh 2	MLLE-PAM2 inh	eIF4H FP inh	PABP FP inh	ABCB6 inh CP1
COc1ccc(-n2c(COc3ccccc3)nnc2SCc2ccc(C#N)cc2)cc1	n	n	51.0	n	n	n	n
CCOC(=O)CN1C(=O)Nc2ccc(Br)cc2C1c1ccccc1 (centres undefined)	n	n	n	n	n	n	x
O=c1[nH][nH]c2c1[C@H](CCc1cccc(Cl)c1)O[C@H](CCc1ccccc1)C2	x	x	n	x	x	x	x
Cc1cc2c(C)nc(Cc3ccccc3)nc2o1	n	n	9.0	n	n	n	n
COc1ccccc1Cn1nnc2c(=O)[nH]c(C3CCN(C(=O)c4ccccc4Cl)CC3)nc21	n	n	n	n	n	n	n
O=C(CCCn1cnc([N+](=O)[O-])n1)Nc1cccc(Cl)c1Cl	n	n	72.0	n	n	n	n
CC(=O)Nc1cccc(-c2ccnc3c2CC(C)(C(=O)Nc2cccc(C(F)(F)F)c2)O3)c1 (centres undefined)	x	x	n	n	x	x	n
O=C1NC[C@@H](CCCCN2CCN(CCc3ccccc3)C(=O)C2=O)N(CCC2CCCCC2)C1=O	x	x	n	x	x	x	x
COc1cccc(C=NN(C)c2c([N+](=O)[O-])cc(C(F)(F)F)cc2[N+](=O)[O-])c1O	x	x	n	n	x	x	x
Cc1nn(CCC#N)c(N)c1C1(O)C(=O)Nc2c(Cl)cc(Cl)cc21 (centres undefined)	n	n	13.0	n	n	n	n
CC(C(=O)NCC1(c2ccccc2)CCCC1)N1CCOCC1 (centres undefined)	n	n	60.0	n	n	n	n
O=C(O)CCCCCNc1nc2ncn(Cc3ccccc3)c2c(=O)[nH]1	n	n	57.0	n	n	n	n
CC1(c2nnnn2-c2ccc3c(c2)OCCO3)CCC(=O)N1CC(F)(F)F (centres undefined)	x	x	n	x	x	x	x
Cc1ccnc(NS(=O)(=O)c2ccc(NC(=O)Cc3cccs3)cc2)n1	n	n	n	n	n	n	x
CCOC(=O)CN1C(c2ccc(O)cc2)Nc2ccc(Br)cc2C1c1ccccc1 (centres undefined)	n	n	73.0	n	n	n	n
O=C(Nc1ccccc1)c1cccc(N2C(=O)CCC2=O)c1	n	n	n	n	n	n	x
O=C1c2ccccc2C(=O)N1CCc1csc(-c2cccc(F)c2)n1	n	n	72.0	n	n	n	n
COc1ccc(NC(=O)c2cc(CN3C(=O)c4ccccc4C3=O)ccc2OC)cn1	n	n	70.0	n	n	n	n
O=C(Nc1cccc(Cl)c1)c1cc2c(=O)n3ccccc3nc2s1	n	n	n	n	n	n	n
CCC(c1nnnn1-c1c(C)cccc1C)N1CCN(c2ccccn2)CC1 (centres undefined)	x	x	n	x	x	x	x
COc1ccccc1Cn1nnc2c(=O)[nH]c(C3CCN(C(=O)c4ccc(C)cc4)CC3)nc21	n	n	n	n	n	n	n
CC(C)(C)OC(=O)CNC(=O)c1[nH]cnc1C(=O)NCCCCCN	n	x	n	n	x	x	x
COc1cc(NC(=O)COC(=O)CCCC2=NS(=O)(=O)c3ccccc3N2)cc(OC)c1	n	n	n	n	x	x	n
O=C(COC(=O)CCCC1=NS(=O)(=O)c2ccccc2N1)Nc1ccccc1	n	n	n	n	x	x	n
COc1cccc(CNS(=O)(=O)c2cn(C)cn2)c1	n	n	8.0	n	n	n	n
SMILES	AI-2 QS modul	PHOSPHO1 block	ABCB6 inh 2	MLLE-PAM2 inh	eIF4H FP inh	PABP FP inh	ABCB6 inh CP1
Cc1ccc(CN(C)C(=O)c2ccccc2Oc2ccccc2)o1	n	n	67.0	n	n	n	n
COc1ccc(C(=O)C2CCCN(C(=O)c3cccs3)C2)cc1F (centres undefined)	n	n	71.0	n	n	n	n
COc1cccc(N2CCN(C(=O)CC(C)(C)CC3=NS(=O)(=O)c4ccccc4N3)CC2)c1	n	n	14.0	n	x	x	n
COc1ccc(-c2cnn3c(N)c(S(=O)(=O)C(C)(C)C)cnc23)cc1	n	n	68.0	n	n	n	n
COc1ccc(N(C(=O)C(C)C)S(=O)(=O)c2ccc(Cl)cc2)cc1	n	n	48.0	n	n	n	n
CCOC(=O)[C@]12CCC=C1N(Cc1ccc(Cl)cc1Cl)C(=O)[C@H](CC(=O)NCc1ccccc1)C2	x	x	n	x	x	x	x
Cn1c(=O)c2ncn(CC(=O)NCCOCc3ccccc3Cl)c2n(C)c1=O	n	n	66.0	n	n	n	n
O=c1c2ccccc2c(-c2ccccc2)nn1-c1cc(Cl)ccc1[N+](=O)[O-]	n	n	73.0	n	n	n	n
CCOC(=O)[C@]12CCCC=C1N(Cc1ccc3c(c1)OCO3)C(=O)[C@H](CC(=O)NCCc1ccccc1OC)C2	x	x	n	x	x	x	x
O=C(Cn1cc(COc2ccc3ccccc3c2)nn1)NS(=O)(=O)c1cccc(OC(F)F)c1	x	x	n	n	x	x	x
CCOC(=O)C1=C[C@@H](c2ccccc2)N(S(=O)(=O)c2ccc(C)cc2)[C@H]1c1ccc(F)cc1	x	x	n	n	x	x	x
O=C(CSc1ccc2ccccc2c1Br)Nc1cccc(S(=O)(=O)NC2=NCCCCC2)c1	n	n	67.0	n	n	n	n
COc1ccc(N2CCN(C(=O)CCc3nnc4ccc(N5CCC(C)CC5)nn34)CC2)cc1	n	n	n	n	n	n	x
C=C(C)c1cccc(C(C)(C)NC(=O)NCc2cccnc2)c1	n	n	n	n	n	n	x
CC1CC(C)CN(C(=O)CCc2nnc3ccc(N4CCCCC4)nn23)C1 (centres undefined)	n	n	n	n	n	n	n
COC(=O)c1cc(S(=O)(=O)N2CCN(c3ccc(F)cc3)CC2)c[nH]1	n	n	46.0	n	n	n	n
Cn1c(CN2CCOCC2)c(C#N)c2ccccc21	n	n	60.0	n	n	n	n
O=C(NC1CCCC1)C1c2ccccc2OCC(=O)N1Cc1cccnc1 (centres undefined)	x	x	n	x	x	x	x
O=C(NCc1ccccc1)C1c2ccccc2OCC(=O)N1Cc1ccccc1 (centres undefined)	x	x	n	x	x	x	x
COc1ccc(S(=O)(=O)N(C)[C@H]2C[C@H]3c4cc(Oc5ccccc5C)ccc4CCN3C(=O)[C@H]2[C@H](C)O)cc1	x	x	n	n	x	x	x
COc1ccc(C(=O)Nn2c(C)nc3ccccc3c2=O)cc1	n	n	74.0	n	n	n	n
CCCNC(=O)CCc1nnc2ccc(N3CCC(C)CC3)nn12	n	n	n	n	n	n	n
CC(Oc1ccc(Cl)cc1Cl)C(=O)Nc1cccc(O)c1 (centres undefined)	n	n	n	n	n	n	x
COc1ccc(OC)c(CN2C(=O)c3ccccc3C2c2nnnn2-c2ccc3c(c2)OCCO3)c1 (centres undefined)	x	x	n	x	x	x	x
